Records with an inconclusive call do not appear. Activity calls are given as the source filed them. Rule for the calls: active = hit-call score of the fitted dose curve at least 0.9, where 1 is the maximum; inconclusive = response in the unintended direction; inactive = score below 0.9.
biological target: human Thyroid Receptor alpha (THRa1), THRA (gene 7067) (UniProt P10827); assay: ATG_THRa1_TRANS: Attagene TRANS-FACTORIAL HepG2 Assay for human Thyroid Receptor alpha (THRa1) (AID 2283014)
Procedure: ATG_TRANS is a cell-based, multiplexed-readout assay that uses HepG2, a human liver cell line, with measurements taken at 24 hours after chemical dosing in a 24-well plate.ATG_THRa1_TRANS is one of 30 assay component(s) measured or calculated from the ATG_TRANS assay. It is designed to make measurements of mRNA induction, a form of inducible reporter, as detected with fluorescence intensity signals by Reverse transcription polymerase chain reaction (RT-PCR) and Capillary electrophoresis technology.Data from the assay component ATG_THRa1_TRANS was analyzed into 1 assay endpoint. This assay endpoint, ATG_THRa1_TRANS, was analyzed in the positive analysis fitting direction relative to DMSO as the negative control and baseline of activity. Using a type of inducible reporter, measures of mRNA for gain-of-signal activity can be used to understand the reporter gene at the transcription factor-level as they relate to the gene THRA. Furthermore, this assay endpoint can be referred to as a primary readout, because this assay has produced multiple assay endpoints where this one serves a reporter gene function. To generalize the intended target to other relatable targets, this assay endpoint is annotated to the nuclear receptor intended target family, where the subfamily is non-steroidal.
Human liver HepG2 cells are transiently transfected with multiple reporter transcription units (MRTUs) in 6-well plates using FuGene 6 reagent (Roche; 3 ml FuGene/1 mg DNA). The MRTU constructs are regulated by a cis-regulating element (promoter). […] A major difference between the CIS and TRANS system is that in CIS activities of endogenous TFs are measured, whereas the TRANS assay evaluates changes in activities of exogenous, chimeric NR-Gal4 proteins. […] At the end of 24 hour incubation, total RNA was isolated using TriZol reagent (Invitrogen). The isolated RNA is then reverse-transcribed using oligo(dT) primer and Mo-MLV reverse transcriptase (Invitrogen) with DNAse I (Ambion) treatment for 30 min. The one-tenth of the produced cDNA was amplified by PCR using Taq DNA polymerase (Invitrogen) and two reporter sequence-specific primers. The PCR products were fluorescently labeled by primer extension with 6-arboxyfluorescein (6-FAM) 5'-labeled reporter sequence-specific primer (2 min at 95 C, 20 s at 68 C and 10 min at 72 C) and these products were digested with 5U of HpaI (New England Biolabs) for 2h at 37 C. The fragments were purified using Qiaquick PCR columns (Qiagen), analyzed on an ABI 3130xL genetic analyzer (Applied Biosystems) with peak positions identified by using a set of X-rhodamine (ROX)-labeled MapMarker1000 molecular weight standards (BioVentures). The raw capillary electrophoresis data was processed using Attagraph software (Attagene).

human Thyroid Receptor alpha (THRa1), THRA (gene 7067), sequence (P10827 whole entry, looked up): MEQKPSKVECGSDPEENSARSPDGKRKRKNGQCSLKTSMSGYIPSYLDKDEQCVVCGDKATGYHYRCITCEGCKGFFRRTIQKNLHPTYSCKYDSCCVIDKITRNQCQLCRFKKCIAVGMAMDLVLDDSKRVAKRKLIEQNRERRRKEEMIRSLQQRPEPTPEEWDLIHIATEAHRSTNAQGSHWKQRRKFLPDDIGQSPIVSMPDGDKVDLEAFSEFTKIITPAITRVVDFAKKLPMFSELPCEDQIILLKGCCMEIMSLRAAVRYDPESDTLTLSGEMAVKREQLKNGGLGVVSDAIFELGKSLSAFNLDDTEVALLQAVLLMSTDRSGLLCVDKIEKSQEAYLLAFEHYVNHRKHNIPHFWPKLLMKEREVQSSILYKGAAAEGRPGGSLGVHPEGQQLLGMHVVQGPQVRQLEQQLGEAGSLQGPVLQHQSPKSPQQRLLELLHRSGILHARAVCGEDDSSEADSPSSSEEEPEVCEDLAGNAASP

Which outcome does the source give for `ClC1=C(Cl)[C@]2(Cl)[C@H]3[C@H]([C@@H]4C=C[C@H]3C4)[C@@]1(Cl)C2(Cl)Cl` here?
The outcome was “inactive”.

With `Cc1ccc(N)cc1` as the molecule, how does the outcome read?
The outcome was “inactive”.

How did the outcome turn out when `O=C1CCCO1` was run?
Its outcome is “inactive”.

Which outcome does the source give for `[As]#[In]` here?
The outcome was “inactive”.

How did the outcome turn out when `O=[N+]([O-])c1ccc(Oc2ccc(Cl)cc2Cl)cc1` was run?
The outcome was “inactive”.

For `CO[C@@H]1[C@H](OC(=O)NC(=O)CCl)CC[C@]2(CO2)[C@H]1[C@@]1(C)O[C@@H]1CC=C(C)C`, which outcome is on record?
The outcome was “inactive”.

Which outcome does the source give for `CCCSC(=O)N(CCC)CCC` here?
The outcome was “inactive”.

How did the outcome turn out when `CN(C)c1ccccc1` was run?
Its outcome is “inactive”.

With `Nc1ccc(Cc2ccc(N)cc2)cc1` as the molecule, how does the outcome read?
Its outcome is “inactive”.

Which outcome does the source give for `[Cl-].[Cl-].[Hg+2]` here?
Its outcome is “inactive”.

`CN(C)[C@@H]1C(=O)C(C(N)=O)=C(O)[C@@]2(O)C(=O)C3=C(O)c4c(O)cccc4[C@@](C)(O)[C@H]3C[C@@H]12` was tested. Which outcome did it give?
The outcome was “inactive”.

How did the outcome turn out when `CN(C)C(=O)Nc1ccc(Cl)cc1` was run?
Its outcome is “inactive”.

For `CC(O)CCO` (stereo not given), which outcome is on record?
The outcome was “inactive”.

For `CCCCCCCCCCCCCN1CC(C)OC(C)C1` (stereo not given), which outcome is on record?
Its outcome is “inactive”.

`O=P(OCCCl)(OCCCl)OCCCl` was tested. Which outcome did it give?
The outcome was “inactive”.

For `C[N+](C)(C)CC1CO1` (stereo not given), which outcome is on record?
Its outcome is “inactive”.

For `COC(=O)c1ccccc1N`, which outcome is on record?
The outcome was “inactive”.

`CNC(=O)Oc1cccc2c1OC(C)(C)C2` was tested. Which outcome did it give?
Its outcome is “inactive”.

For `COC(=O)Nc1nc2ccccc2[nH]1`, which outcome is on record?
Its outcome is “inactive”.

Which outcome does the source give for `C[C@]12C=CC3=C4CCC(=O)C=C4CC[C@H]3[C@@H]1CC[C@@H]2O` here?
Its outcome is “inactive”.

For `c1ccc2c(c1)oc1ccccc12`, which outcome is on record?
The outcome was “inactive”.

For `Nc1ccc(Cl)cc1N`, which outcome is on record?
The outcome was “inactive”.

`CCNS(=O)(=O)C(F)(F)C(F)(F)C(F)(F)C(F)(F)C(F)(F)C(F)(F)C(F)(F)C(F)(F)F` was tested. Which outcome did it give?
Its outcome is “inactive”.

For `CCN(CC)N=O`, which outcome is on record?
Its outcome is “inactive”.

How did the outcome turn out when `Cc1cc(N=Nc2ccccc2C)ccc1N` was run?
The outcome was “inactive”.

For `Cc1cccc(N)c1N`, which outcome is on record?
The outcome was “inactive”.

For `[O-][Cl+]O`, which outcome is on record?
Its outcome is “inactive”.

Which outcome does the source give for `OCCCBr` here?
Its outcome is “inactive”.

Which outcome does the source give for `ClCCOCCCl` here?
Its outcome is “inactive”.

With `C1=Cc2cccc3cccc1c23` as the molecule, how does the outcome read?
The outcome was “inactive”.

`OCCCl` was tested. Which outcome did it give?
The outcome was “inactive”.

Which outcome does the source give for `Cc1ccc([N+](=O)[O-])cc1` here?
The outcome was “inactive”.

`c1ccc2c(c1)-c1cccc3cccc-2c13` was tested. Which outcome did it give?
The outcome was “inactive”.

For `c1ccc(NNc2ccccc2)cc1`, which outcome is on record?
Its outcome is “inactive”.

Which outcome does the source give for `Clc1ccc(C(c2ccc(Cl)cc2)C(Cl)(Cl)Cl)cc1` here?
The outcome was “inactive”.

Which outcome does the source give for `Nc1ccc([N+](=O)[O-])cc1` here?
Its outcome is “inactive”.

How did the outcome turn out when `N#CC(Br)(Br)C(N)=O` was run?
The outcome was “inactive”.

Which outcome does the source give for `Clc1ccc(C(c2ccc(Cl)cc2)C(Cl)Cl)cc1` here?
Its outcome is “inactive”.

For `O=[N+]([O-])C(Br)(CO)CO`, which outcome is on record?
The outcome was “inactive”.

With `O=C(Nc1ccccc1)c1ccccc1I` as the molecule, how does the outcome read?
The outcome was “inactive”.

— PubChem BioAssay (EPA / NIEHS)
